From PubChem BioAssay AID493170 (National Center for Advancing Translational Sciences (NCATS), 2011)
Results filed as inconclusive are left out. Unmarked numbers belong to inactive results. Active and inactive are the calls of the source. The call rests on the fitted dose curve; in most records, active means well fitted inhibition curve with a large enough effect; inconclusive means small, poorly fitted or top-dose-only effect, or effect the other way; inactive means flat fitted curve, though single readings scatter.
Further: nearly all actives have a fitted effect of over 50% in size.
On the % scale 0 is the no-effect control and ±100 the full control effect; potency means the concentration at half of the fitted maximal effect.

These compounds were tested against Ubiquitin carboxyl-terminal hydrolase 2 (Homo sapiens) (UniProt O75604) (assay: Ub-rhodamine 110 based assay for inhibitors Ubiquitin-specific Protease USP2a). Conditions: USP2a Ub-rhodamine110 cleavage, fluorescence; series mostly up to 38.3 µM; activity change, negative = inhibition: at the top concentration.
Sequence of Ubiquitin carboxyl-terminal hydrolase 2 (Homo sapiens) (O75604 whole entry, looked up): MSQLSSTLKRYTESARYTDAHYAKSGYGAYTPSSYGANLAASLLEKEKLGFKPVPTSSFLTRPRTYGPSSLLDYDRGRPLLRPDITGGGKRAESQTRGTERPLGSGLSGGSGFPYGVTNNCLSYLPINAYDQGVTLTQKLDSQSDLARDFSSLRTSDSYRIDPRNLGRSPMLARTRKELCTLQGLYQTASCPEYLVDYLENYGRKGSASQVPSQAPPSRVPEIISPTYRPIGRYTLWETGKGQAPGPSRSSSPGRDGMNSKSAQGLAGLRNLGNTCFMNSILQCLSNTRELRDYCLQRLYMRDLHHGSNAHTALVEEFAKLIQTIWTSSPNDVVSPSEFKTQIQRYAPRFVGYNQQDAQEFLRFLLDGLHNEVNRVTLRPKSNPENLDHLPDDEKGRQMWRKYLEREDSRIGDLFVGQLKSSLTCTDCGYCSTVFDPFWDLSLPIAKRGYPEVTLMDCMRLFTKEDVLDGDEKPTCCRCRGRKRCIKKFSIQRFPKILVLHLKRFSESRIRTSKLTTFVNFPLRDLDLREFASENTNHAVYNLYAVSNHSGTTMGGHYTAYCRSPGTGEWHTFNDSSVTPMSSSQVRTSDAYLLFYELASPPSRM
In short: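 5 nM USP2a preincubated with compounds for 30 min at RT in 20 mM Tris-HCl pH 8.0, 2 mM CaCl2, 2 mM beta-mercaptoethanol, 0.05% CHAPS. Cleavage of 150 nM Ub-rhodamine 110 read kinetically (Ex 485/Em 531) for 7 min.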
In the case of `O=C(OCC1OC(n2ncc(=O)[nH]c2=O)C(OC(=O)c2ccccc2)C1OC(=O)c1ccccc1)c1ccccc1` (centres undefined), the Potency is reported as 4.47 µM (active).
For `COc1cc(C(O)P(=O)(OC(C)C)c2ccc(N(C)C)cc2)cc(OC)c1OC` (centres undefined), the “activity change, negative = inhibition” value was -2.03%.
In the case of `Cc1ccc(N2CN=c3s/c(=C\c4cccnc4)c(=O)n3C2)cc1`, the “activity change, negative = inhibition” value is reported as 0.546%.
For `COc1cccc(-c2csc3nnc(SCC(=O)NCc4cccs4)n23)c1`, the “activity change, negative = inhibition” value was -10.5%.
With `O=C(CN1CCOCC1)Nc1ccc(C2CCCCC2)cc1` the “activity change, negative = inhibition” value was 14.6%.
For `CCn1c(=O)c(C(=O)Nc2ccccc2S(N)(=O)=O)c(O)c2ccccc21`, the Potency was 5.62 µM (active).
With `CN1CCN(CCCCOc2ccc(F)cc2)CC1` the “activity change, negative = inhibition” value was -2.66%.
With `CN(C)c1cccc(C(=O)NNC(=O)C23CC4CC(CC(C4)C2)C3)c1` the “activity change, negative = inhibition” value was 0.556%.
For `COCCn1c(SCC(=O)Nc2cc(C)on2)nnc1-c1ccccc1`, the “activity change, negative = inhibition” value was -6.78%.
With `CC(C)n1c(/C=C/[C@H](O)C[C@H](O)CC(=O)O)c(-c2ccc(F)cc2)c2ccccc21` the “activity change, negative = inhibition” value was -10.4%.
In the case of `C#CCOCCOCCOCCNc1nc(N2CCN(C(=O)CCCCCCCCCCNC(=O)Cn3cc(CCCCCN)nn3)CC2)nc(N2CCN(C(=O)CCCCCCCCCCNC(=O)Cn3cc(CCCCCN)nn3)CC2)n1`, the “activity change, negative = inhibition” value is reported as -13.9%.
`Cc1ccc(-c2ccc(CCC(=O)O)n2NC(=O)c2cccs2)cc1` was tested, and the “activity change, negative = inhibition” value was -26.2%.
With `CCOC(=O)c1c(NC(C)=O)sc2c1CCCNC2=O` the “activity change, negative = inhibition” value was -1.65%.
In the case of `CCC(C)Cn1c(O)cc2nn(-c3nc4ccccc4s3)c(=O)c-2c1C` (centres undefined), the Potency is reported as 10 µM (active).
`CC(C)CC(c1nnnn1CC1CCCO1)N1CCN(c2nc3ccccc3s2)CC1` (centres undefined) was tested, and the “activity change, negative = inhibition” value was -9.59%.
`CC(C)c1ccc(C2=C(O)c3ccccc3C(=O)C2=O)cc1` was tested, and the “activity change, negative = inhibition” value was -1.3%.
`Cc1ccc(C2(C)NC(=O)N(CC(=O)c3ccc(Cl)s3)C2=O)cc1` (centres undefined) was tested, and the Potency was 11.2 µM (active).
`O=C(CNC(=O)C1CCCCC1)NC1=NCCS1` was tested, and the “activity change, negative = inhibition” value was -7.26%.
For `O=S(=O)(Nc1ccc(O)c(Sc2nc3ccccc3s2)c1)c1cccc2ccccc12`, the Potency was 10 µM (active).
With `COc1ccc(/C=C(\NC(=O)c2ccc(OC)c(OC)c2)C(=O)N2CCN(C)CC2)cc1` the “activity change, negative = inhibition” value was -5.21%.
With `N#Cc1c(NC(=O)CSc2ncnc3sccc23)oc(-c2ccco2)c1-c1ccco1` the Potency was 3.98 µM (active).
With `O=C(NN1C(=O)/C(=C/C=C/c2ccco2)SC1=S)c1ccncc1` the Potency was 10 µM (active).
With `CCN=C1SC(C(=O)Nc2cccc(OCC)c2)CC(=O)N1CC` (centres undefined) the “activity change, negative = inhibition” value was -2.14%.
With `COC(=O)c1[nH]c2cc(OC)ccc2c1N` the “activity change, negative = inhibition” value was -7.95%.
In the case of `COc1ccccc1-n1c(SCC(=O)Nc2ccc(C)cc2)nc(O)cc1=O`, the “activity change, negative = inhibition” value is reported as 1.74%.
For `O=C(O)c1cccc(S(=O)(=O)NNc2ccccc2C(F)(F)F)c1`, the “activity change, negative = inhibition” value was -7.76%.
`O=C(N/N=C/c1ccc(-c2ccc(Cl)c(C(=O)O)c2)o1)c1cc2c(ccc3ccccc32)o1` was tested, and the Potency was 10 µM (active).
In the case of `O=C(N/C(=C/c1cccnc1)C(=O)N1CCOCC1)c1ccco1`, the “activity change, negative = inhibition” value is reported as -3.6%.
In the case of `COc1ccc(/C=C2\SC(=O)N(CC(=O)Nc3cccc(C)c3)C2=O)cc1O`, the Potency is reported as 8.91 µM (active).
For `COc1ccc2[nH]c(=O)c(CN(C)C(=O)C3CCCCC3)cc2c1`, the “activity change, negative = inhibition” value was -4.5%.
`CC1(C(=O)O)Sc2[nH]c(=O)sc2C2c3ccccc3OC(=O)C21` (centres undefined) was tested, and the “activity change, negative = inhibition” value was 9.19%.
With `Cc1noc(NS(=O)(=O)c2ccc(N/C=C\C(=O)c3cccc4ccccc34)cc2)c1C` the Potency was 10 µM (active).
`O=C(Nc1nc(-c2ccco2)c(-c2ccco2)s1)C1CC(=O)N(c2ccc3c(c2)OCCO3)C1` (centres undefined) was tested, and the Potency was 2.51 µM (active).
With `COc1ccc(CC(NC(C)=O)C(=O)NC2CCN(c3nc(C)cc(C)c3C#N)CC2)c(OC)c1` (centres undefined) the “activity change, negative = inhibition” value was -12.1%.
With `Nc1nc(NCCO)nc(NCC2CCCO2)c1[N+](=O)[O-]` (centres undefined) the “activity change, negative = inhibition” value was -7.49%.
For `Cc1ccccc1NC(=O)CSc1nnc(-c2ccco2)c(-c2ccco2)n1`, the Potency was 10 µM (active).
`CC(=O)c1ccc(Nc2ncnc3c2oc2ccccc23)cc1` was tested, and the “activity change, negative = inhibition” value was -4.39%.
`CC(=O)N1c2c(cc(Br)cc2S(=O)(=O)NCc2cccnc2)CC1C` (centres undefined) was tested, and the “activity change, negative = inhibition” value was -1.19%.
In the case of `CN(C)c1ccc(C(CN)c2c[nH]c3ccccc23)cc1` (centres undefined), the “activity change, negative = inhibition” value is reported as -5.84%.
